Akt phos inh = inhibitors of Akt phosphorylation. activity change, % for hits at 50 µM. 360,000 compounds, 0.32% hits. Neuro2A IGF-stimulated pAkt S473 HTRF, 20 min; stronger effect = lower value; in the data active = activity change below about -80%; inconclusive = mostly about -51% to -80%
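Single-point screen (50 µM final compound) in Neuro2A cells stimulated 20 min with 6 nM IGF at 37 deg C. After lysis, Ser473-phosphorylated Akt read by HTRF (ex 330 nm, em 615/665 nm) as the 665/615 ratio.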
TCR act = T cell receptor activation; primary human leukocytes, anti-CD3, IL-2 HTRF, 48 h; Potency, µM (highest dose often 9.22 µM), usual class: activators; 330,000 tested, under 10 active; AID 504894
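HTRF read-out of IL-2 secretion: europium cryptate donor excited at 320nm, d2 acceptor emission at 665nm. Cells were primary human leukocytes incubated 48 hr with compounds and a-CD3 beads, supplying TCR signal only.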
BRCA1 expr act = BRCA1 expression activation | MCF7-BRCA1-FFLuc reporter, luminescence, 48 h; response scale: scaled: vehicle 0%, 10 µM genistein 100% | Potency, µM (doses to about 46.1 µM), actives largely listed as activators | 380,000 compounds, 1.1% hits | AID 624202; also: nearly all actives have a fitted effect of over 80% in size
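MCF7-BRCA1-FFLuc cells, 2000/well in phenol-red-free MEM, attached 2 h then treated 48 h at 37 C. Luciferase luminescence read 15 min after reagent; normalized to genistein maximum activation (10microM) and DMSO, concentration-response fitted.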
PINK1 expr mod = changes PINK1 expression | PINK1 immunofluorescence, high-content cytometry, 24 h | Potency, µM (doses to about 76.6 µM), usual class: activators | 410,000 compounds, 0.2% hits | AID 624263; active = well fitted activation curve with a large enough effect; inconclusive = small, poorly fitted or top-dose-only effect; cell line not stated here; also: nearly all actives have a fitted effect of over 65% in size
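Stable cell line, 250 cells/well, 12 h attachment; compounds pinned at 5 concentrations, 24 h; CCCP control. Fixed with nuclear dye, primary antibodies 12 h at 10 degrees C, secondary plus cell stain; laser-scanning cytometer read.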
A number is an active result; i = inactive; ? = inconclusive; nt = no result given. This is a sample that favours compounds with a hit; in the whole collection about 1.5% have one here. Unless noted, calls follow the shape of the dose curve; as a rule, active = well fitted curve in the direction sought with a large enough effect; inconclusive = small, poorly fitted or top-dose-only effect, or another doubt; inactive = no such curve, though single readings can be large; an effect the other way counts as inactive or inconclusive.

SMILES | Akt phos inh | TCR act | BRCA1 expr act | PINK1 expr mod
COc1ccc2nc(NC(=O)CSc3ccccc3)sc2c1 | i | i | 10µM | i
Nc1ccc(N(CCO)CCO)cc1 | i | i | i | i
CC(=O)NCCC1CCCCN1C(=O)c1cc(COc2cc(C)ccc2C)on1 (centres undefined) | i | i | 7.1µM | i
Nc1c(C(=O)c2ccccc2)oc2ccccc12 | i | i | i | i
CC(=O)N/C(=C/c1ccccc1)c1sc2ccccc2[n+]1CCCCI | nt | nt | ? | i
COc1ccc(-c2nc3cnc(Nc4cccc(OC)c4)nc3n(C[C@H]3CCCO3)c2=O)cc1 | nt | nt | nt | 25µM
Cc1ccc(C(=O)Nc2cccc(-c3nc(CNC(=O)c4cccc(C)c4C)c(C)o3)c2)s1 | nt | nt | nt | i
COc1ccc(/C=N\NC(=O)C2=NNC(=O)C2C)cc1 (centres undefined) | i | i | 2.8µM | i
CCS(=O)(=O)N1CCCC(C(=O)NC2CCCCC2C)C1 (centres undefined) | -110% | i | i | i
CN(C)C=Nc1c(Br)cc(Br)c2nonc12 | i | i | i | 11µM
COC(=O)c1ccc(NC(=O)c2ccccc2OCC(=O)Nc2ccc(Br)cc2)cc1 | nt | nt | i | i
Brc1ccc[n+](CCC2CCCCC2)c1 | nt | nt | i | i
CC(=O)Nc1ccc(N(C)C)cc1[N+](=O)[O-] | -109% | i | i | i
COc1cccc(C2c3c(oc4ccc(Cl)cc4c3=O)C(=O)N2c2cc(C)on2)c1OC (centres undefined) | i | nt | i | 13µM
Cc1c(N=Nc2c(-c3ccc([N+](=O)[O-])cc3)[nH]n(C(N)=S)c2=O)cccc1[N+](=O)[O-] | i | i | i | 3.2µM
CN(C)c1cccc(C(=O)NCC2Cc3cccc(-c4cncnc4)c3O2)c1 (centres undefined) | nt | nt | nt | i
Cc1ccc(C(=O)Oc2oc(-c3ccco3)nc2C=Nc2ccc(Cl)cc2)cc1 | i | i | 2µM | i
CCOC(=O)c1c(C)nc2sc3c(=O)n(-c4ccc(OC)cc4)nnc3c2c1-c1ccc(OC)cc1 | i | i | i | i
CN1CCN(S(=O)(=O)c2ccc(NC(=O)c3cccs3)cc2)CC1 | -102% | i | i | i
c1ccc(-n2cnnc2SCc2cn3ccsc3n2)cc1 | i | i | i | i
CCc1ccc(-n2c(=O)c3cccnc3n2CC(=O)N(CC)c2cccc(C)c2)cc1 | nt | nt | nt | i
Cc1ccc(OCC(=O)N2CCc3ccccc3C2)c(Br)c1 | i | i | 12.6µM | i
O=C(NOCc1ccccc1)OCc1ccccc1 | i | i | 11µM | i
COc1cccc(CNC(=O)c2c(OC)cc(=O)n3c2CCN(C(=O)c2ccc(C)nc2)CC3)c1 | nt | nt | nt | i
Cc1ncc2c(c1CNS(=O)(=O)N(C)C)CCN(C(=O)/C=C/c1cccc(F)c1)C2 | nt | nt | nt | i
SMILES | Akt phos inh | TCR act | BRCA1 expr act | PINK1 expr mod
O=C(c1cc2cc3ccc(Cl)cc3nc2o1)N1CCCCCC1 | i | i | 2.2µM | i
CCOC(=O)/C(C(N)=NCCO)=C(/O)c1ccccc1 | i | i | i | i
CN(CCO)C(=O)c1cn(C2CCN(Cc3cccc(C(F)(F)F)c3)CC2)nn1 | nt | nt | nt | i
CCCCCNC(=O)CCn1c(=O)oc2ccccc21 | i | i | i | i
COC(=O)C1CCN(Cc2ccc3c(c2)CN(C(=O)c2ncc(C)[nH]2)CCO3)CC1 | nt | nt | nt | i
N#CC1=C(N)OC2=C(C(=O)CCC2)C1c1ccoc1 (centres undefined) | i | i | i | i
O=C1C2=C(Nc3ccccc3SC2c2ccco2)c2ccccc21 (centres undefined) | -114% | i | i | i
CCN1/C(=C2/SC(=S)N(NC(C)=O)C2=O)Sc2ccccc21 | i | nt | i | 22µM
Cc1cnc(-n2ncc(C(=O)N(C)Cc3cccc4ncccc34)c2C(C)C)nc1-c1ccc(F)cc1 | nt | nt | nt | i
COc1ccc(NC(=O)C2(c3ccc(NC(=O)c4ccc(OC(C)=O)cc4)cc3)CCCC2)cc1 | i | i | i | i
O=C1NC(c2cccc3ccccc23)Nc2ccccc21 (centres undefined) | i | i | i | i
CN(c1ccccc1)S(=O)(=O)c1ccc(Cl)c(C(=O)Nc2nc3ccccc3[nH]2)c1 | i | i | i | i
O=C(Nc1nccs1)c1cccc(S(=O)(=O)N2CCOCC2)c1 | -114% | i | i | i
CN1CCN(c2nc3c(c(=O)n(C)c(=O)n3C)n2CC(=O)C23CC4CC(CC(C4)C2)C3)CC1 | -82% | nt | i | i
Cc1ccc(OCCn2cc(C#N)c3ccccc32)cc1 | -106% | i | i | i
O=c1oc2ccccc2nc1/C=C(\O)c1ccccc1 | i | i | 3.5µM | i
O=C(Nc1ccc(SC(F)F)cc1)c1ccc(F)cc1 | i | i | 3.2µM | i
Cc1occc1C(=O)NCCN1Cc2ccccc2OC(c2ccccc2F)C1 (centres undefined) | nt | nt | nt | i
O=C(NCC1Cc2cccc(-c3ccccn3)c2O1)c1cnn2cccnc12 (centres undefined) | nt | nt | nt | i
COc1cc(=O)n2c(c1C(=O)N(C)Cc1cscn1)CCN(C(=O)c1ccc(C)cc1C)CC2 | nt | nt | nt | i
COc1ccccc1CC(=O)c1ccc(OCc2ccccc2)cc1 | i | i | 8.9µM | i
COc1ccc2cc(C[C@@H]3CC[C@@H](CO)O3)ccc2c1 | i | i | 2.82µM | i
CC(C)(C)c1nnc(SCC(=O)Nc2ccc(N3CCCCC3)cc2)n1N | i | i | 4µM | i
O=C(NCCc1ccccn1)C1CC12CCN(C(=O)c1c(F)cccc1Cl)CC2 (centres undefined) | nt | nt | nt | i
COc1ccc2cc3cc(C(=O)N4CC(C)CC(C)C4)oc3nc2c1 (centres undefined) | i | i | 10µM | i
SMILES | Akt phos inh | TCR act | BRCA1 expr act | PINK1 expr mod
COc1ccc(/C=C/C(=O)Nc2ccccc2C(F)(F)F)cc1 | i | i | 3.2µM | i
COc1ccc(-c2noc(-c3ccoc3C)n2)cc1 | i | i | 11µM | i
CCOCC(=O)Nc1nc2ccc(OCC)cc2s1 | i | i | ? | i
Cc1ccnn1CC(=O)N1CCOc2c(cc(-c3ncc(C(F)(F)F)cc3Cl)cc2OCC2CCCO2)C1 (centres undefined) | nt | nt | nt | i
COC(=O)c1ccc(NC(=O)CN(c2ccc(OC)cc2)S(C)(=O)=O)cc1 | i | i | 11.2µM | i
O=C(Cc1c(F)cccc1Cl)Nc1ccon1 | i | nt | i | 7.9µM
CCOc1ccc(/C=C/C(=O)Nc2ccccc2C(F)(F)F)cc1 | i | i | i | i
Cc1ccc(NC(=O)c2ccc3snnc3c2)cc1 | i | nt | i | i
Cc1ccc(-c2nc3scc(CCNS(=O)(=O)c4c(C)noc4C)n3n2)cc1 | nt | nt | nt | i
CCSc1nn2c(=O)c3ccccc3nc2s1 | nt | i | 2.5µM | i
Cc1nn(-c2ccccc2)c(C)c1CC(=O)NCC1Cc2cc(F)cc(-c3cccnc3)c2O1 (centres undefined) | nt | nt | nt | i
COc1cc(=O)n2c(c1C(=O)N(C)Cc1ccsc1)CCN(Cc1cnn(C)c1C)CC2 | nt | nt | nt | i
COc1cc(=O)n2c(c1C(=O)N(C)C(C)c1ccco1)CCN(C(=O)c1ccc(C(C)=O)cc1)CC2 (centres undefined) | nt | nt | nt | i
Cc1ccc(OCC(=O)N/N=C\c2ccc(C)o2)c([N+](=O)[O-])c1 | i | nt | i | 45µM
COC(=O)c1sc(NC(=O)c2cc(-c3ccccc3)nc3ccccc23)c(C#N)c1C | i | i | i | 5.62µM
O=C(CCC1CCCCC1)NCc1ccc(F)cc1 | i | i | i | i

Assay outcomes from PubChem.
